# Laboratory results as given in PubChem BioAssay.
# Calls of active or inactive are those of the source.
# What was measured:
# [1] = test system: Human papillomavirus type 1a protein E7 (residues 44-93); experiment: small molecules binding HPV E7 44-93 – biochemical, small-molecule microarray, residues 44-93, 635 nm fluorescence, primary screen (AID 1108); details: fluorescence 635 nm, higher = more signal;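 further: E7 fragment applied at 1 µg/mL in TBST for 1 h at 4 C; score combines spot fluorescence with its signal to noise ratio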
# [2] = hepatitis C replication reporter changes, two-sided – Huh7 cells, luciferase reporter, HCV replication inhibitor project, primary screen (AID 1109); details: Huh7 HCV replicon luciferase reporter, 48 h; higher = more signal;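 further: huh7 hepatoma cells harbouring a luciferase neomycin HCV replicon reporter; luciferase luminescence as measure of HCV replicon replication; test concentration not given here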
# [3] = biological target: Left-right determination factor 2 (Homo sapiens) (UniProt O00292); experiment: small molecules binding LEFTY2 protein – biochemical, small-molecule microarray, 635 nm fluorescence scan, primary screen (AID 1110); details: higher = more signal
# Left-right determination factor 2 (Homo sapiens), sequence (O00292 whole entry, looked up): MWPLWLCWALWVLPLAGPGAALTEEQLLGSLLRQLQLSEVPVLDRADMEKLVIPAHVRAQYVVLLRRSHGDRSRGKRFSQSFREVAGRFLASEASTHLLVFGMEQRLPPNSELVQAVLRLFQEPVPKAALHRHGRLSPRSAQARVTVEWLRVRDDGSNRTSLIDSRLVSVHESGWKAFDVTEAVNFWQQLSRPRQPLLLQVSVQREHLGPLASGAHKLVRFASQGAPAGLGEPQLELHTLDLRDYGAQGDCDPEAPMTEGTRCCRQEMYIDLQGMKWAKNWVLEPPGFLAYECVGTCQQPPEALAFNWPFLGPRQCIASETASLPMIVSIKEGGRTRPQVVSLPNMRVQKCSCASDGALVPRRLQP
# [4] = biological target: Calmodulin-1 (Homo sapiens) (UniProt P0DP23); experiment: small molecules binding calmodulin-1 with EGTA – biochemical, small-molecule microarray, Cy5-labelled CALM1, profiling panel (AID 1111); details: Cy5-CALM1 binding fluorescence, higher = more signal;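 further: labelled calmodulin applied in Tris saline Tween buffer holding calcium plus EGTA and DTT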
# [5] = biological target: Calmodulin-1 (Homo sapiens) (UniProt P0DP23); experiment: small molecules binding Ca-loaded calmodulin-1 – biochemical, small-molecule microarray, Cy5-labelled CALM1, plus calcium, artefact control for SMM control-protein annotation, profiling panel (AID 1112); details: Cy5-CALM1 binding fluorescence, higher = more signal;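 further: score merges spot fluorescence with signal to noise from triplicate slides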
# [6] = probe aWnt5a binding to arrayed compounds – biochemical, biotinylated probe, 635/667 nm fluorescence, primary screen (AID 1113); details: small-molecule microarray, higher = more signal;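 further: score merges 667 nm fluorescence intensity with signal-to-noise per printed feature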
# [7] = probe aShh binding to arrayed compounds – biochemical, biotinylated probe, 635/667 nm fluorescence, primary screen (AID 1114); details: small-molecule microarray, higher = more signal;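 further: probe is biotin-labelled aShh protein from a stem cell growth factor screen; measures binding of labelled protein to compounds printed on the slide; score merges feature fluorescence at 667 nm with signal-to-noise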
# [8] = probe aNog binding to arrayed compounds – biochemical, biotinylated probe, 635/667 nm fluorescence, primary screen (AID 1115); details: small-molecule microarray, higher = more signal;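 further: probe is biotinylated aNog protein used at 0.15 µg/mL for 1 h at 4 C; z-score combines 667 nm fluorescence of each spot with its signal to noise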
# [9] = biological target: Torsin-1A-interacting protein 1 (Homo sapiens) (UniProt Q5JTV8); experiment: compound microarray binding of lysate hLAP1 – cell lysate, small-molecule microarray, COS7 lysate, 635/667 nm fluorescence, primary screen (AID 1116); details: 635 nm fluorescence, higher = more signal
# Torsin-1A-interacting protein 1 (Homo sapiens), sequence (Q5JTV8 whole entry, looked up): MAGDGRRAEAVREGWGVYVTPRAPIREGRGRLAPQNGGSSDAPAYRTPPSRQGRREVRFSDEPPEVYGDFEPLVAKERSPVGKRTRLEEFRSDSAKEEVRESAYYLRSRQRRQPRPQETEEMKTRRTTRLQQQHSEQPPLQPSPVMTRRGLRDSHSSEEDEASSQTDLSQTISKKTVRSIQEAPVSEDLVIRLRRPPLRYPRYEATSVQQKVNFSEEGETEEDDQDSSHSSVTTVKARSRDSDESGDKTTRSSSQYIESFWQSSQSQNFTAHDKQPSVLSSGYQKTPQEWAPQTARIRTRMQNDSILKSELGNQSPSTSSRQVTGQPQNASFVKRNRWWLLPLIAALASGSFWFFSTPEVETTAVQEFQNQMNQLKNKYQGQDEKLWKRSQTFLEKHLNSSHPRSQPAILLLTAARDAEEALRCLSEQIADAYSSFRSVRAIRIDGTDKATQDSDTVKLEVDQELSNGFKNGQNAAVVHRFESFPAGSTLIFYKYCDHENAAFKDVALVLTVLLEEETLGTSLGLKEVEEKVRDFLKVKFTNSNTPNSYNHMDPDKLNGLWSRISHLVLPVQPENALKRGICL
# [10] = biological target: Alpha-bungarotoxin (Bungarus multicinctus) (UniProt P60615); experiment: compounds binding labelled alpha-BTX control protein – biochemical, small-molecule microarray, Alexa647 label, 635/667 nm fluorescence, artefact control for SMM control protein annotation, profiling panel (AID 1117); details: alpha-BTX-A647 binding fluorescence, higher = more signal
# Alpha-bungarotoxin (Bungarus multicinctus), sequence (P60615 whole entry, looked up): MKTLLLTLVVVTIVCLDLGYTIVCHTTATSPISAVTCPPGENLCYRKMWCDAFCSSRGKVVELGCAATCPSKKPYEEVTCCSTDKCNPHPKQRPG
# Albumin (Bos taurus) = Albumin (Bos taurus) (UniProt P02769); experiment: compounds binding labelled BSA control protein – biochemical, small-molecule microarray, Alexa647 label, 635/667 nm fluorescence, artefact control for SMM control protein annotation, profiling panel (AID 1118); details: BSA-A647 binding, fluorescence 635 nm, higher = more signal;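 further: score merges 667 nm emission intensity and signal-to-noise per printed compound spot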
# Albumin (Bos taurus), sequence (P02769 whole entry, looked up): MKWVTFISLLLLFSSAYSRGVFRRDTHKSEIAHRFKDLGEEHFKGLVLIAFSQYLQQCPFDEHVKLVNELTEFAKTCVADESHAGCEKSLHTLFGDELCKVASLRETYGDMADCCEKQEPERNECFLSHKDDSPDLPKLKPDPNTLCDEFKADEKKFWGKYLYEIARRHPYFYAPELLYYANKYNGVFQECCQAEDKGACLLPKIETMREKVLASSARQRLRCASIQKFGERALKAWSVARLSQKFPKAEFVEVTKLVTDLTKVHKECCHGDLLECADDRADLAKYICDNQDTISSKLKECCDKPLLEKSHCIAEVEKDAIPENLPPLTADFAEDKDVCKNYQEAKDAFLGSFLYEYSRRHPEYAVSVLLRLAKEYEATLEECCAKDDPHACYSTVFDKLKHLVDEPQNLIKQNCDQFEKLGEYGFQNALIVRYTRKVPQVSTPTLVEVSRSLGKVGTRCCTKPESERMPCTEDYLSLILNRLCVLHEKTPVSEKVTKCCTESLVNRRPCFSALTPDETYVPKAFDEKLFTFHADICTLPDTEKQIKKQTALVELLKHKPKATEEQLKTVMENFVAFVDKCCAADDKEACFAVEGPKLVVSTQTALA
# [11] = probe aXIP binding to arrayed compounds – biochemical, NeuroSMM set, 635/667 nm fluorescence, primary screen (AID 1119); details: small-molecule microarray, higher = more signal, called active from +8 up or from −8 down;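 further: probe is the protein aXip251-270 applied at 1 µg/mL to compound-printed slides; binding of probe to printed compounds measured as 667 nm fluorescence plus signal to noise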
# [12] = probe aNOTCH3 binding on compound microarray – biochemical, small-molecule microarray, 635/667 nm fluorescence, primary screen (AID 1120); details: higher = more signal;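 further: probe is a biotin-tagged antibody raised against NOTCH3 rather than NOTCH3 protein; score merges spot fluorescence near 667 nm with spot signal to noise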
# [13] = probe aNOTCH2 binding on compound microarray – biochemical, small-molecule microarray, 635/667 nm fluorescence, primary screen (AID 1121); details: higher = more signal;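 further: score merges feature fluorescence read at 667 nm with its signal to noise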
# [14] = biological target: Carbonic anhydrase 2 (Homo sapiens) (UniProt P00918); experiment: compounds binding carbonic anhydrase 2 – biochemical, small-molecule microarray, Alexa647-labelled CAII, profiling panel (AID 1122); details: CAII-A647 binding fluorescence, higher = more signal
# [15] = COS7 lysate on small-molecule microarray, probe aHis, 635 nm (AID 1123); details: COS7 cell lysate, fluorescence, higher = more signal;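 further: z-score combines 667nm fluorescence intensity with signal-to-noise per printed compound spot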
# [16] = probe aLAP1 signal on lysate-treated microarray – cell lysate, small-molecule microarray, COS7 lysate, primary screen (AID 1124); details: probe aLAP1, fluorescence, higher = more signal;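 further: lysate comes from COS7 cells expressing LAP1 and is applied at 0.3 µg/mL; score merges spot fluorescence near 667 nm with signal-to-noise over triplicate slides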
# Sam68 (KHDRBS1) = experiment: compounds binding KHDRBS1 protein – biochemical, small-molecule microarray, 635 nm fluorescence, primary screen (AID 1125); details: higher = more signal;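 further: score merges 667 nm channel intensity with signal to noise over triplicate slides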
# [17] = test system: Chordin-like protein 2 (CHRDL2); experiment: compounds binding chordin-like 2 – biochemical, small-molecule microarray, 635 nm fluorescence, primary screen (AID 1126); details: fluorescence 635 nm, higher = more signal;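 further: printed compound slides probed with Chrdl2 protein at 4 µg/mL for 1 h at 4 C; score merges 667 nm emission intensity with signal to noise over three replicate slides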
# [18] = biological target: Concanavalin-A (Canavalia ensiformis) (UniProt P02866); experiment: compounds binding concanavalin A lectin – biochemical, small-molecule microarray, Alexa647 label, 635 nm, artefact control for SMM control protein annotation, primary screen (AID 1127); details: ConA-A647 binding fluorescence, higher = more signal;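 further: z combines 667 nm emission intensity with signal-to-noise across three replicate slides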
# Concanavalin-A (Canavalia ensiformis), sequence (P02866 whole entry, looked up): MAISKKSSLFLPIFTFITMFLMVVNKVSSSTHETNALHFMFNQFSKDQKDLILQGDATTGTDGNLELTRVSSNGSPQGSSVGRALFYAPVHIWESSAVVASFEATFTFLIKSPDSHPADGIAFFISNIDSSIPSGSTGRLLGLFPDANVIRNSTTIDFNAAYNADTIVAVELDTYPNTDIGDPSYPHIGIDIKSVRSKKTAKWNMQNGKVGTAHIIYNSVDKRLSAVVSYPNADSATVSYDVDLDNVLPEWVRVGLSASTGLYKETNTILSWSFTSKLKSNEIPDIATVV
Structure (SMILES),composite z-score [1],z-score [2],composite z-score [3],composite z-score [4],composite z-score [5],composite z-score [6],composite z-score [7],composite z-score [8],composite z-score [9],composite z-score [10],composite z-score (Albumin (Bos taurus)),composite Z-score [11],composite z-score [12],composite z-score [13],composite z-score [14],composite z-score [15],composite z-score [16],composite z-score (Sam68 (KHDRBS1)),composite z-score [17],composite z-score [18]
CC=CC1=C(CO)[C@H](O)[C@H]2O[C@H]2[C@@H]1O,-0.342,0.382,1.06,-0.849,-1.1,-0.0236,-0.282,-0.244,-0.193,0.495,-0.0712,0.0296 (inactive),0.213,-0.141,0.17,-0.394,-0.599,0.269,0.753,0.0361
COC(=O)[C@H](C)NC(=O)CCC1CC(OC(=O)NCCc2ccc(F)cc2)CC2(CCCC(COC(=O)NCC3CCCCC3)O2)O1 (stereo not given in full),1.39,-1.34,0.573,0.71,-0.039,-0.1,0.0469,0.144,0.774,0.382,0.0505,0.697 (inactive),-0.0362,-0.106,0.427,1.52,0.191,1.3,0.507,0.971
CN1CCc2nc(-c3ccccc3)c(-c3ccccc3)cc2C1,0.321,0.179,0.47,-0.174,-0.414,-0.0239,0.204,-0.287,0.269,0.127,0.0013,-0.341 (inactive),-0.0343,-0.115,-0.132,-0.0596,-0.247,-0.23,0.58,0.486
CCC1=NOC(CCC2CC(OC(=O)NCc3cccc4c3OCO4)CC3(CCCC(COC(=O)NCCc4ccc(Cl)cc4)O3)O2)C1 (stereo not given),0.916,-0.0374,0.304,-0.257,-0.532,-0.142,-0.16,-0.402,-0.342,-0.148,0.585,-0.0197 (inactive),-0.0647,-0.0651,0.228,0.599,-0.29,0.712,-0.0546,0.0985
CC(=O)OC[C@H]1O[C@H](C#CCCc2ccccc2)C=C[C@@H]1OC(C)=O,-0.515,-1.12,0.751,-0.288,-0.715,-0.0721,0.0204,0.0658,0.128,1.53,0.829,-0.399 (inactive),0.106,-0.0727,0.376,2.2,-0.332,0.179,0.697,0.127
CCN1C(C)=C(C(=O)OC)[C@@H](c2ccccc2)N2C(=O)[C@](O)(C(=O)OC)CC(C(C)=O)=C12,0.285,0.308,0.784,-0.232,-0.604,-0.0037,-0.179,0.0511,0.455,0.371,-0.428,-0.686 (inactive),-0.15,-0.207,-0.174,-0.0478,-0.152,-0.37,0.285,0.29
CCOC(=O)[C@H](Cc1ccccc1)NC(=O)CCC1CC(OC(=O)NCc2ccc3c(c2)OCO3)CC2(CCCC(COC(=O)NCCCN3CCCC3=O)O2)O1 (stereo not given in full),1.35,-1.93,0.56,0.972,0.356,-0.0607,-0.229,-0.0604,0.799,0.426,0.613,0.581 (inactive),-0.0204,-0.179,0.454,1.27,0.334,1.32,0.329,1.1
CC(=O)OC[C@H]1O[C@@H](ON=C(C)C)[C@H](OC(C)=O)[C@@H](OC(C)=O)[C@@H]1OC(C)=O,-2.02,-0.563,0.207,-0.862,-0.678,-0.0459,-0.13,-0.345,-0.958,-1.3,-0.727,-1.02 (inactive),-0.0178,-0.0272,-0.755,-0.775,0.694,-0.743,-0.736,-1.09
CC(=O)OC[C@H]1O[C@@H](ON=C2[C@H]3CCn4c(=O)n(-c5ccccc5)c(=O)n4[C@H]3[C@H](O)[C@@H]3O[C@H]23)[C@H](OC(C)=O)[C@@H](OC(C)=O)[C@@H]1OC(C)=O,1.08,-3.07,0.664,-0.0898,-0.268,-0.101,0.0902,-0.0563,0.479,0.393,0.0931,0.0029 (inactive),0.086,-0.186,0.541,1.09,0.0273,1.07,0.544,0.339
CC(C)=NO[C@@H](C)c1cn([C@H](CO)Cc2ccccc2)nn1,0.833,1.13,0.802,-0.03,-0.408,0.0044,-0.0794,-0.35,0.541,0.392,0.015,0.374 (inactive),0.145,-0.0375,0.138,0.398,0.224,0.863,0.655,0.65
COC(=O)[C@H](C)NC(=O)CCC1CC(OC(=O)NCc2cccc3ccccc23)CC2(CCCC(COC(=O)NCCC(C)C)O2)O1 (stereo not given in full),0.991,-0.243,0.449,-0.234,-0.371,-0.109,-0.147,-0.268,-0.228,-0.178,0.168,0.559 (inactive),-0.095,-0.124,0.24,1.01,0.127,0.997,0.229,-0.087
